Source: the supplement of paper PMC11732987, “Enantioselective OTUD7B fragment discovery through chemoproteomics screening and high-throughput optimisation” (Communications Chemistry, 2025)
Unmarked numbers belong to inactive results.

Assays:
Assay in all cases: log2 ratio of Biotin-Ahx-Ub-VS probe labelling (fragment/DMSO); higher = less target engagement (more negative = stronger competition), active = hit call of the paper (q ≤ 0.05, log2 ratio ≤ -1)
Conditions in all cases: compound concentration: 200 uM; treatment time: 3 h
OTUD6B = molecular target: T1, OTUD6B (UniProt Q8N6M0)
T1 sequence (whole entry): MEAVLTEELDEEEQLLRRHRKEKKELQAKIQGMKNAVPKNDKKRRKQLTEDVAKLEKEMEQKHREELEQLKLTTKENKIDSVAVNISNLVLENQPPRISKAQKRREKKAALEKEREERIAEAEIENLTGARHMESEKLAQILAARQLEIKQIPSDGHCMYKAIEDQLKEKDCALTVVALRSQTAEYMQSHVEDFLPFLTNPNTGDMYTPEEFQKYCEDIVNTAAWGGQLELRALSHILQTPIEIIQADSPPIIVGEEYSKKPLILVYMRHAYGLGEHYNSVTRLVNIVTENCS
Procedure, shortened: (§1)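 HEK293T lysate, 495 µg per sample in Tris/CHAPS/IGEPAL buffer with protease inhibitors, was treated in triplicate with fragment at 200 µM or vehicle for 3 h and then with Biotin-Ahx-Ub-VS at 0.5 µM final for 1 h. Labelled DUBs were NeutrAvidin-enriched, digested with LysC and trypsin, and run by diaPASEF LC-MS/MS. Spectronaut label-free quantities were global-median-normalised, and values are average log2 fragment/vehicle ratios by unpaired t-test on proteins with ≥2 unique peptides.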

OTUD7B = molecular target: T2, OTUD7B (UniProt Q6GQQ9)
T2 sequence (whole entry): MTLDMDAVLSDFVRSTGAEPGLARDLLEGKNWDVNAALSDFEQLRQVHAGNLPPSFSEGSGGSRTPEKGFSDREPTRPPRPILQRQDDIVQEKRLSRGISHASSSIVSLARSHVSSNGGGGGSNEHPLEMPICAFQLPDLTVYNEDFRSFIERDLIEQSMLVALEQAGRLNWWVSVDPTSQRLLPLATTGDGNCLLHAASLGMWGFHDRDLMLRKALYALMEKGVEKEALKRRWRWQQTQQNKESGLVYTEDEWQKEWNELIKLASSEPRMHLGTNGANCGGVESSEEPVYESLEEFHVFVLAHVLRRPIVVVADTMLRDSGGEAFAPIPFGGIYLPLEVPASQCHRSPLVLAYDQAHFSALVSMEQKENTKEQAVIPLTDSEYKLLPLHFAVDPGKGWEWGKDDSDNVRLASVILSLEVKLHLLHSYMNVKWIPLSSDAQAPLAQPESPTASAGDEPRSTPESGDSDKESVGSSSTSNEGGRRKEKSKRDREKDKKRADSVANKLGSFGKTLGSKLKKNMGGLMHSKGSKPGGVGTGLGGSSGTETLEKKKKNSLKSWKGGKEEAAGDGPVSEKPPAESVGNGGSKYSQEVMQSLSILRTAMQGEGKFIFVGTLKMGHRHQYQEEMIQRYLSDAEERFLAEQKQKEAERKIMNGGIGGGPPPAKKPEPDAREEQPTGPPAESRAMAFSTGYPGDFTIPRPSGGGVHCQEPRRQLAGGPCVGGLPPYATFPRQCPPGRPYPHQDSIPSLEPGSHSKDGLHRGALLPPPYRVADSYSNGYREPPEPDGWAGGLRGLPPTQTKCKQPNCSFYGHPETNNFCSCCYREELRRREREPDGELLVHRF
Procedure, shortened: as §1

PRPF8 = PRPF8 (UniProt Q6P2Q9)
Procedure, shortened: as §1

PSMD7 = molecular target: T3, PSMD7 (UniProt P51665)
T3 sequence (whole entry): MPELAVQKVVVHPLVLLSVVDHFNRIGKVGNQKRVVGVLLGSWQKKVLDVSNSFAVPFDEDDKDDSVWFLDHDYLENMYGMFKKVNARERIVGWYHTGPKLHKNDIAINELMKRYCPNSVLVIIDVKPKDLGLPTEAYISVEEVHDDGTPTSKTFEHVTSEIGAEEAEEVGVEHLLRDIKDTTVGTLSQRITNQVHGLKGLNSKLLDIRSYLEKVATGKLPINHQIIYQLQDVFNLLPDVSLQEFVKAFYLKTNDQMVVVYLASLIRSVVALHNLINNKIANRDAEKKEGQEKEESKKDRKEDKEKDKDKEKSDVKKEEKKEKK
Procedure, shortened: as §1

UCHL1 = UCHL1 (UniProt P09936)
Procedure, shortened: as §1

UCHL3 = molecular target: T4, UCHL3 (UniProt P15374)
T4 sequence (whole entry): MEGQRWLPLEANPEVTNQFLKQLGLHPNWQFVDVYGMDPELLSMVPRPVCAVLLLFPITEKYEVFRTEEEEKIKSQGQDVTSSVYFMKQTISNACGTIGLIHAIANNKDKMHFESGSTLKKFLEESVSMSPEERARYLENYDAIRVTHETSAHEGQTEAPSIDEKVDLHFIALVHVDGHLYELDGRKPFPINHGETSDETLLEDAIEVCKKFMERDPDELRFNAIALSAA
Procedure, shortened: as §1

UCHL5 = molecular target: T5, UCHL5 (UniProt Q9Y5K5)
T5 sequence (whole entry): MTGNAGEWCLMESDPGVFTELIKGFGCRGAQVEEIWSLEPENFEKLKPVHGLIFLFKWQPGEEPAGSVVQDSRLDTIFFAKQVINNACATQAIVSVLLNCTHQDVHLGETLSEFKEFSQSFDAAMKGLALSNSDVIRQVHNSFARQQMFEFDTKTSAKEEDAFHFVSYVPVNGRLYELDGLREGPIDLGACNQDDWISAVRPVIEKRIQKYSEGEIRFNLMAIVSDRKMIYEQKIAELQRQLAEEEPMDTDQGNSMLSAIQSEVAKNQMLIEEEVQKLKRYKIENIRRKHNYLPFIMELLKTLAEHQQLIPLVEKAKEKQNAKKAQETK
Procedure, shortened: as §1

USP10 = USP10 (UniProt Q14694)
Procedure, shortened: as §1

USP15 = molecular target: T6, USP15 (UniProt Q9Y4E8)
T6 sequence (whole entry): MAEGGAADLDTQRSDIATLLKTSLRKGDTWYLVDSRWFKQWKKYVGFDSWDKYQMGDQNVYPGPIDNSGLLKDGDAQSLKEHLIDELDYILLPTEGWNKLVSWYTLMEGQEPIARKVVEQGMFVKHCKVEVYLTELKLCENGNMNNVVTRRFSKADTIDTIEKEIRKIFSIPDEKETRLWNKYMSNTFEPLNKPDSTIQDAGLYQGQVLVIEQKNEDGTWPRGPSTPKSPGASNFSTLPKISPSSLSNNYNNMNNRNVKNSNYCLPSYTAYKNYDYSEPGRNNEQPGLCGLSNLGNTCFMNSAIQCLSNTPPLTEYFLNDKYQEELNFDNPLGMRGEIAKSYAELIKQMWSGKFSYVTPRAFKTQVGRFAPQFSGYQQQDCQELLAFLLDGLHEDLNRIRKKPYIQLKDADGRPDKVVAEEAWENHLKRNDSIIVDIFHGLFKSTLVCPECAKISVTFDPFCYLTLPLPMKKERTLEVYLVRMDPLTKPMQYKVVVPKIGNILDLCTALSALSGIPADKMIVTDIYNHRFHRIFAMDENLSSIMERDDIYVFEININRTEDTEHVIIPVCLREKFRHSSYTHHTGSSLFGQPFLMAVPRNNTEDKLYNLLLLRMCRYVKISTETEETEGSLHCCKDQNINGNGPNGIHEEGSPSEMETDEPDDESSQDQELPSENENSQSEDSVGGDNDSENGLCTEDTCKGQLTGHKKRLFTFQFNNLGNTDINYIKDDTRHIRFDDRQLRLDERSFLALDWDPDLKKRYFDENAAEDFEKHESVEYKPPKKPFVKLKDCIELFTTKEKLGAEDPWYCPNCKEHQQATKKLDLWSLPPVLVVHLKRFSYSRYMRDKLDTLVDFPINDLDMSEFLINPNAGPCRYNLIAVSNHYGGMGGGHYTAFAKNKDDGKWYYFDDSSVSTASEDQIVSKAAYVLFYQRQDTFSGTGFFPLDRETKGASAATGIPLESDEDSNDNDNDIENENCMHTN
Procedure, shortened: as §1

USP16 = USP16 (UniProt Q9Y5T5)
Procedure, shortened: as §1

USP16, sequence (Q9Y5T5 whole entry, looked up): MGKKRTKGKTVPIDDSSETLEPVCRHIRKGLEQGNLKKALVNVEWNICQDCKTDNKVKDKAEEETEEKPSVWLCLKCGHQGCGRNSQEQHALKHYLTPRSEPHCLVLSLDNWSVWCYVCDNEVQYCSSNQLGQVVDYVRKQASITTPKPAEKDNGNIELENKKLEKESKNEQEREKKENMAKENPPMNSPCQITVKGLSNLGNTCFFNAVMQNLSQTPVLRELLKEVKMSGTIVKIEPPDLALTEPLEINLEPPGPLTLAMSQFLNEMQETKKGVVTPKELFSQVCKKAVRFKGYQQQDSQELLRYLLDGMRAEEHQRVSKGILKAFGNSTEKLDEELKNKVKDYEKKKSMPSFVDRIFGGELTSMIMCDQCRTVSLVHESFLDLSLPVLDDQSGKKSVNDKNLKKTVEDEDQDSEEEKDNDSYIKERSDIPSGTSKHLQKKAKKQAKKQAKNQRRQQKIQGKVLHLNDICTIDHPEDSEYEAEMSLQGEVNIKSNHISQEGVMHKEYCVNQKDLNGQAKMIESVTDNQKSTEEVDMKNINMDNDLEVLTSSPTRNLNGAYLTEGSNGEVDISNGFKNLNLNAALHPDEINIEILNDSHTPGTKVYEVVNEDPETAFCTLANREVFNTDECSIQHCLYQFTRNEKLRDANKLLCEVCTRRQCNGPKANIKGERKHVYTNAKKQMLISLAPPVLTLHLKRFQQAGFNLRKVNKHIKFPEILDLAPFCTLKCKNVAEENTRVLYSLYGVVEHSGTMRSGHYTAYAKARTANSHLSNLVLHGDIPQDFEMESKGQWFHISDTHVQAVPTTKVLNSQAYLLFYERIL
USP10, sequence (Q14694 whole entry): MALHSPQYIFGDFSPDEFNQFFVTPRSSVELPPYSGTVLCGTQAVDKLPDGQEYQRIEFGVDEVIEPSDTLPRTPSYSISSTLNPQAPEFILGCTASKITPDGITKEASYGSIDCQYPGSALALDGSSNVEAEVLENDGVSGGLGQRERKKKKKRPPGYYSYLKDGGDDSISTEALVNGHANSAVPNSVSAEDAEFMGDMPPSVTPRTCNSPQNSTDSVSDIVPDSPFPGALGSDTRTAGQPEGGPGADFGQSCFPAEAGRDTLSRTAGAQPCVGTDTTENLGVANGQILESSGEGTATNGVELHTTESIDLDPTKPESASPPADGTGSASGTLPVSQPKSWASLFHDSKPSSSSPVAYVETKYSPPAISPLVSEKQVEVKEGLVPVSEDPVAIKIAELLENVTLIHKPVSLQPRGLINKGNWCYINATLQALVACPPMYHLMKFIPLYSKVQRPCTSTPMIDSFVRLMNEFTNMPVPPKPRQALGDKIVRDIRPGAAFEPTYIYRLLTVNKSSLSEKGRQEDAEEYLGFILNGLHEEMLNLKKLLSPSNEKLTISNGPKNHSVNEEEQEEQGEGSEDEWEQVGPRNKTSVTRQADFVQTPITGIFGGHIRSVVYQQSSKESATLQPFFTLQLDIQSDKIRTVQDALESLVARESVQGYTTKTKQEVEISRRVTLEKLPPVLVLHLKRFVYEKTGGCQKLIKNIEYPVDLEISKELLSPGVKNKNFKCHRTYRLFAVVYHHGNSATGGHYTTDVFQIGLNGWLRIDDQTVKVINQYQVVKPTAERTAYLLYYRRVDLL
UCHL1, sequence (P09936 whole entry, looked up): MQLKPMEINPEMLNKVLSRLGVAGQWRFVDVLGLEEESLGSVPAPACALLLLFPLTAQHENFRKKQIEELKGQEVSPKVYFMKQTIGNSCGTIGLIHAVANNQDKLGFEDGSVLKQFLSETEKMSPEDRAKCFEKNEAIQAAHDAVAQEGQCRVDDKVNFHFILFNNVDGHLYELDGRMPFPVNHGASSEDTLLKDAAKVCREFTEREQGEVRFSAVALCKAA

## Cc1cc(NC(=O)CCl)n(-c2ccccc2)n1
OTUD6B
  log2 ratio of Biotin-Ahx-Ub-VS probe labelling: -0.0228
OTUD7B
  log2 ratio of Biotin-Ahx-Ub-VS probe labelling: -0.528
PRPF8
  log2 ratio of Biotin-Ahx-Ub-VS probe labelling: 0.173
PSMD7
  log2 ratio of Biotin-Ahx-Ub-VS probe labelling: 0.00596
UCHL1
  log2 ratio of Biotin-Ahx-Ub-VS probe labelling: -1.18 (active)
UCHL3
  log2 ratio of Biotin-Ahx-Ub-VS probe labelling: 0.614
UCHL5
  log2 ratio of Biotin-Ahx-Ub-VS probe labelling: -0.0207
USP10
  log2 ratio of Biotin-Ahx-Ub-VS probe labelling: -0.234
USP15
  log2 ratio of Biotin-Ahx-Ub-VS probe labelling: -0.2
USP16
  log2 ratio of Biotin-Ahx-Ub-VS probe labelling: -0.321
